# In the library only some 2.9% were active in any assay of this set; here they are far more common.
# Myeloid diff 2 – induction of myeloid progenitor differentiation, primary screen, cell-based, flow cytometry, MLPCN library | ER-HoxA9 myeloid progenitors, lysozyme-GFP differentiation | 360,000 tested, 1% active | AID 624256, 2012 | calls only at 10 µM;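 active = normalized GFP-positive differentiation at or above the plate's own cutoff, the solvent-only control mean plus 3 SD; inconclusive = no clear call, values can overlap the other calls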;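 note: cells exposed to compound for four days before flow analysis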
# ABHD5 PLIN5 PPI – ABHD5-PLIN5 interaction inhibitors, primary screen, cell lysate, split luciferase complementation, luminescence; Perilipin-5 (Homo sapiens) + 1-acylglycerol-3-phosphate O-acyltransferase ABHD5 (Homo …; inhibition, % at 4 µM; 360,000 tested, 0.78% active; Split G. princeps luciferase complementation, 4 h;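 active = inhibition above the mean inhibition across every tested compound plus 3 SD, cut at about 22% in these data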;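 note: 0% = DMSO only wells and the 100% control is not disclosed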
# Target sequence (Q00G26 whole entry, looked up): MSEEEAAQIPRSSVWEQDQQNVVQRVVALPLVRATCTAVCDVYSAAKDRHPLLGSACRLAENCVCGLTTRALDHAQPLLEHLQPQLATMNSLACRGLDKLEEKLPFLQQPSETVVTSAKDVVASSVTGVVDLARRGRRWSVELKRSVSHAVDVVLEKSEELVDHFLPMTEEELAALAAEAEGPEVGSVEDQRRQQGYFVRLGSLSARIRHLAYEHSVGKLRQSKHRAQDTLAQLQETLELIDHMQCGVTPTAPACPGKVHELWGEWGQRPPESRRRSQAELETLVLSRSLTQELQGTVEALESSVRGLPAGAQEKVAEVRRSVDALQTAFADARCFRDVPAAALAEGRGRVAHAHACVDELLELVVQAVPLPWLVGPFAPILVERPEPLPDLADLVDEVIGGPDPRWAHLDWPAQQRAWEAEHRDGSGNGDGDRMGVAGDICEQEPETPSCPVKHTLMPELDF
# Target sequence (Q8WTS1 whole entry, looked up): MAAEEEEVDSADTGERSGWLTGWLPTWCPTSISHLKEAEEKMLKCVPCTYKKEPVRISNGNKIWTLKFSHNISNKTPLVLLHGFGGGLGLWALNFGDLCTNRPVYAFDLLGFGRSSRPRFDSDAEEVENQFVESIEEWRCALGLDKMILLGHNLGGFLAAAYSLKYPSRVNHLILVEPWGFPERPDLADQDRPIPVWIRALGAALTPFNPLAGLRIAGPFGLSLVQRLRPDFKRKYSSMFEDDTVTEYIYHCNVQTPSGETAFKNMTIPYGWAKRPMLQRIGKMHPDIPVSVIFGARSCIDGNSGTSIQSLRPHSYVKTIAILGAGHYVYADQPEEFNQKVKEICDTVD
# Rtt109 HAT inh – inhibitors of C. albicans Rtt109/Vps75 HAT, primary screen, biochemical, ThioGlo CoA-SH fluorescence, plate reader | purified Rtt109/Vps75, 4 h | inhibition, % at 34.9 µM | 330,000 tested, 0.16% active | AID 540336, 2011;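 active = inhibition of at least 50% in every replicate; inconclusive = best replicate reaches 50% inhibition but some replicates fall short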
# DAGLB inhibitor – DAGLB lipase inhibitors, primary screen, biochemical, fluorescence, HTS; HEK293T DAGLB membrane lysate, EnzChek fluorogenic substrate; 340,000 tested, 0.059% active; Diacylglycerol lipase-beta (Homo sapiens), Q8NCG7; inhibition, % at 5.17 µM; in the data active = inhibition above about 34%;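 note: 0% = enzyme with vehicle and 100% = wells lacking enzyme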
# sPLA2-III inh – human group III sPLA2 inhibitors, primary screen, biochemical, QFRET, BODIPY PC-A2 liposome substrate; QFRET BODIPY PC-A2 liposome hydrolysis, fluorescence; 370,000 tested, 0.56% active; inhibition, % at 12.2 µM;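 active = inhibition above mean plus 3 SD of compounds lying within the high and low control bounds, cut at about 19% in these data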;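 note: 0% = median of test compound wells and 100% = no enzyme DMSO wells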
# Cardio protect – cardioprotection against H2O2-induced cell death, primary screen, uHTS, H9c2 cells, ATPLite luminescence; 360,000 tested, 0.63% active; H9c2 cardiomyocytes, H2O2 injury protection, 2 h; AID 588492, 2011; protection from H2O2 cell death, % at 20 µM;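 active = compounds giving at least 50% protection of heart cells from peroxide-induced death in the single-dose screen, raw or plate-pattern-corrected value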;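 note: 0% = DMSO wells with peroxide and 100% = DMSO wells without peroxide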
# Myeloid diff CP1 – inducers of myeloid progenitor differentiation, confirmation, cell-based, GFP/Mac1 flow cytometry, cherry pick 01 | shares compounds with Myeloid diff 2 | ER-HoxA9 myeloid progenitors, GFP/Mac1 double-positive flow | calls only | 2,300 tested, 2% active | AID 651706, 2012;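 active = share of green or green-and-red cells above 9 and 9% in run 1 or 4 and 3% in run 2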
# GFP autofluor – flagged as fluorescent in myeloid differentiation counter-screen. shares compounds with Myeloid diff 2. ER-HoxA9 myeloid progenitors, no estrogen, GFP autofluorescence flow cytometry; vehicle wells 0%, positive control 100%. fluorescence response, % (concentration not given with the values). 2,300 tested, 7.4% active;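 active = over 5% cells positive for green fluorescent reporter, or over 2% positive for both it and APC stain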;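 note: range taken on the double positive population between DMSO and positive control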
# * hit, by the source's call; i = inactive; ? = inconclusive; / = no result given; + = active, no number.
SMILES,Myeloid diff 2,ABHD5 PLIN5 PPI,Rtt109 HAT inh,DAGLB inhibitor,sPLA2-III inh,Cardio protect,Myeloid diff CP1,GFP autofluor
FC(F)(F)c1cnc(NNC(=S)Nc2ccccc2)c(Cl)c1,i,-2,/,-1,-2,-1,/,/
Nc1cccc(C#Cc2ccc3c(c2)C(=O)/C(=C/c2ccsc2)O3)c1,i,1,-2,2,4,-7,i,0
COc1ccc(-c2sc(C(=O)c3ccc(Cl)cc3Cl)cc2CC(=O)O)cc1,+,-4,-5,6,-15,6,i,0
CN1C(=O)C(=O)/C(=C(/O)c2ccccc2)C1c1ccccc1 (stereo unspecified),i,10,2,0,3,5,/,/
CCOc1ccccc1C(=O)OCC(=O)Nc1ncc(C(F)(F)F)cc1Cl,i,-10,-2,0,0,0,/,/
CC(=O)Nc1nc(-c2ccccc2)nc(-c2ccccc2OC(C)=O)n1,+,14,3,-1,-11,4,i,0
O=C(CN1C(=O)NC2(CCc3ccccc32)C1=O)NCCc1ccccc1 (stereo unspecified),i,2,4,-1,12,3,/,/
Cc1cc(C(=O)NC2CCCc3c2cnn3-c2cccc(C)c2C)no1 (stereo unspecified),+,10,1,0,3,-10,i,4
CCOc1ccc(-n2c(SCc3ccc(C(=O)OC)o3)nc3c(c2=O)SCC3)cc1,i,1,-7,2,-4,34,/,/
Oc1cccc(C=Nc2cccc3ccccc23)c1O,i,3,3,15,16,3,/,/
COCCCNC(=O)C1CCC(=O)N(c2ccc3c(c2)OCO3)C1c1ccc(OC)cc1 (stereo unspecified),i,5,-7,-3,0,0,i,0
CC1CCN(c2c(NCC3CCC(C(=O)N4CCCC(C)C4)CC3)c(=O)c2=O)CC1 (stereo unspecified),i,-2,14,-3,0,-6,/,/
O=C(NCCN1CCOCC1)N1CCOCC1,i,4,5,1,7,-2,i,0
COC(=O)c1cc2ccccc2c([N+](=O)[O-])c1O,i,-4,-3,5,-14,0,/,/
Cc1cccc(N2CCN(Cc3ccc(Br)o3)CC2)c1C,i,-2,-4,-14,3,-5,/,/
CCCCCn1cnc2c(sc3nc4c(cc32)CSC(C)(C)C4)c1=O,i,-1,-3,-2,6,-7,/,/
O=C(CCCn1cncn1)N1CCCC(N2CCN(c3ccccc3F)CC2)C1 (stereo unspecified),i,-5,-5,1,5,1,/,/
COc1ccc2c(c1OC)C(=O)N1c3ccccc3C(=O)N(c3ccc(F)cc3)C21 (stereo unspecified),i,-1,-1,-2,6,40,/,/
Cc1ccc(-c2n[nH]c(=O)c3ccccc23)cc1S(=O)(=O)Nc1ccc(F)cc1,i,2,-2,2,-29,46,/,/
CSc1nc2c(c(=O)[nH]1)CCCC2,i,-5,-6,2,-4,12,/,/
CN(C)C(=O)COc1ccc2ccc(=O)oc2c1,i,5,-6,-1,6,2,/,/
O=C(O)c1ccc(NC2CC(=O)N(Cc3ccccc3)C2=O)cc1 (stereo unspecified),i,3,-14,2,1,-9,/,/
COc1ccc(S(=O)(=O)N(C)CC(=O)Nc2ccc(F)cc2)cc1,i,6,-5,-2,1,0,i,0
CN(C)C(=S)SCC(=O)NCc1ccc(F)cc1,i,1,3,-4,3,5,/,/
Clc1cccc(Nc2nc(N3CCOCC3)nc(N3CCOCC3)n2)c1,i,-10,-2,0,8,-4,i,0
SMILES,Myeloid diff 2,ABHD5 PLIN5 PPI,Rtt109 HAT inh,DAGLB inhibitor,sPLA2-III inh,Cardio protect,Myeloid diff CP1,GFP autofluor
O=C(O)c1ccc(N/N=C/c2cn(Cc3ccc(F)cc3)c3ccccc23)cc1,i,-1,17,5,-22,4,/,/
NS(=O)(=O)c1ccc(Nc2ncccc2[N+](=O)[O-])cc1,+,6,-9,2,-3,2,i,0
COc1ccccc1C(=O)NNC1=C(C(=O)C(F)(F)F)CCC1,+,3,1,2,-4,67*,i,2
O=C(Nc1cccc(S(=O)(=O)N2CCCCC2)c1)c1ccc2c(=O)n3c(nc2c1)CCCCC3,i,3,11,1,-22,-6,i,0
CCOc1c(C)cnc2c1c(=O)n(Cc1ccccc1Cl)c(=O)n2C,i,-4,-1,-5,2,-3,/,/
Cc1cccc(OCCCC(=O)NNC(=O)c2ccncc2)c1,i,-5,1,-1,-2,2,/,/
CN(C(=O)c1ccc(NC(=O)Cc2ccccc2)cc1)c1ccccc1,i,1,3,1,-11,-1,/,/
O=C(CC1C(=O)NCCN1Cc1cccc(Oc2ccccc2)c1)NCCc1ccccn1 (stereo unspecified),+,14,12,-3,-5,1,i,0
COc1cccc(-c2cnc3c(NC=O)cc(-c4ccccc4)cn23)c1,?,-4,/,/,-5,6,/,/
N#C/C(=C\c1c(N2CCCCC2)nc2ccccn2c1=O)C(=O)NCc1ccco1,i,4,15,-4,17,0,/,/
COC(=O)Cc1c(C)c2ccc(OCC(C)=O)c(C)c2oc1=O,i,0,-8,0,-5,-19,/,/
CN(C)C(=O)CSc1nnc(-c2cc(-c3cccs3)nc3ccccc23)o1,i,9,-2,-1,-10,43,/,/
CCCn1nc(C(=O)NNC(=O)c2ccc(OC(F)F)cc2)c2ccccc2c1=O,i,-3,7,-6,3,10,/,/
